NS1 function inh – inhibitors of influenza NS1 protein function. Potency, µM (top dose mostly 46.1 µM), for the others: at the highest dose activity, positive = more growth. AID 2326. 270,000 tested, 0.4% active; calls by dose curve; note: actives are rising curves; nearly all actives have a fitted effect of over 50% in size
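Recovery from NS1-induced slow growth read by OD600 in budding yeast switched to galactose assay medium (pH 6.0, -URA) at 1:100 dilution. Compound 23 nl per well; the matching strain lacking NS1 serves as control.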
AmpC inh no detg – inhibitors of E. coli AmpC beta-lactamase without detergent; AmpC nitrocefin hydrolysis, absorbance 480 nm, 0.0001% Triton; Potency, µM (top dose mostly 57.1 µM), for inactives: at the highest dose activity change, negative = inhibition, most hits filed as inhibitors; 330,000 tested, 0.52% active; AID 485341;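 note: plate controls were no compound for no effect and no enzyme for full effect; nearly all actives have a fitted effect of over 20% in size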
Target sequence (P00811 whole entry, looked up): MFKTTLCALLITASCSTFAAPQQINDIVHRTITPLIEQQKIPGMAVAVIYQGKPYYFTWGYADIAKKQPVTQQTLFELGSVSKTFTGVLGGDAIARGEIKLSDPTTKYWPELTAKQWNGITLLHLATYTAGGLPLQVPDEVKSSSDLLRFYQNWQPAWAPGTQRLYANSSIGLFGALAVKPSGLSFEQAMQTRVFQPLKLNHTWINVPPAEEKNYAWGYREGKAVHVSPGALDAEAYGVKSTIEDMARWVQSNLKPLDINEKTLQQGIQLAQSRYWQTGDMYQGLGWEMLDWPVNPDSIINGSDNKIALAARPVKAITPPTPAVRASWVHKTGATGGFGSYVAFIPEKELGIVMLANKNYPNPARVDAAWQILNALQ
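20 mM phosphate pH 7.0 + 0.01% (detergent screen) or 0.0001% Triton X-100; 5.3 nM AmpC reagent; cpd preinc 15 min RT; nitrocefin (800 uM stock) to start; A480 q20 s × 4 min; Activity was normalised to no-enzyme and no-compound control wells.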
AmpC inh detg – blocks E. coli AmpC beta-lactamase in detergent assay; P00811; AmpC hydrolysis of nitrocefin, absorbance 480 nm, 0.01% Triton; Potency, µM (top dose mostly 114 µM), for inactives: at the top dose activity change, negative = inhibition, most hits filed as inhibitors; 370,000 tested, 0.041% active; AID 485294;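 note: 0% = no-compound wells and -100% = no-enzyme wells; nearly all actives have a fitted effect of over 25% in size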
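AmpC (5.3 nM in the dispensed reagent) in 20 mM phosphate pH 7.0 with 0.01% (detergent screen) or 0.0001% Triton X-100 was preincubated with compounds for 15 min at room temperature. Nitrocefin was then added from an 800 uM solution, and hydrolysis was followed at 480 nm.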
AMA1-RON2 inh – disrupts binding of P. falciparum AMA1 to RON2 | AlphaScreen AMA1-biotinylated RON2 peptide binding | Potency, µM (top dose mostly 58.2 µM), for the others: at the top dose activity change, negative = inhibition, most hits filed as inhibitors | 360,000 tested, 0.2% active | AID 720542;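 note: 0% = vehicle wells and -100% = peptide control; nearly all actives have a fitted effect of over 45% in size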
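AMA1 (3D7) with his tag at 25 nM final met compounds first, then biotinylated RON2 peptide at 25 nM; detection used donor plus acceptor beads, 10 µg/mL apiece, read by AlphaScreen after 30 min at room temperature.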
An asterisk follows results filed as active. In the library only some 0.86% were active in any assay of this set; here they are far more common. Unless noted, calls come from the whole dose curve; as a rule, active = well fitted curve in the direction sought with a large enough effect; inconclusive = small, poorly fitted or top-dose-only effect, or another doubt; inactive = no such curve, though single readings can be large; an effect the other way counts as inactive or inconclusive. Potency is the fitted concentration of half-maximal effect.

Results for CCOc1ccc(C(=O)Nc2ccc(S(=O)(=O)N3CCN(C)CC3)cc2)cc1 ?
NS1 function inh: 27.8%; AmpC inh no detg: 105.1%; AmpC inh detg: inconclusive; AMA1-RON2 inh: -7.1%

Results for Cc1ccc(C2=NN(C(=O)CSc3nc4ncc(Cl)cc4[nH]3)C(c3ccco3)C2)cc1 (stereo not given) ?
AmpC inh no detg: 10µM*; AmpC inh detg: inconclusive; AMA1-RON2 inh: 8.1%

What do the screens show for `Cc1ccccc1NC(=O)CSc1nnc(-c2ccccc2)n1-c1ccccc1`?
NS1 function inh: 24.0%; AmpC inh no detg: -0.6%; AmpC inh detg: 1.5%; AMA1-RON2 inh: 0.0%

What do the screens show for `C=CCn1c2ccccc2c2nnc(SCCCn3c(=O)[nH]c4ccccc43)nc21`?
NS1 function inh: 13.2%; AmpC inh no detg: -0.4%; AmpC inh detg: -8.9%; AMA1-RON2 inh: -8.3%

What do the screens show for `Cc1cc(C)cc(NC(=S)NCc2ccc3[nH]c4c(c3c2)CCCC4)c1`?
NS1 function inh: 24.3%; AmpC inh no detg: 31.6µM*; AmpC inh detg: -6.9%; AMA1-RON2 inh: 25.5%

Results for NS(=O)(=O)c1cccc(NC(=O)COC(=O)c2ccccc2C(=O)c2ccccc2)c1 ?
AmpC inh no detg: -46.7%; AmpC inh detg: -1.1%; AMA1-RON2 inh: 16.5%

How did COc1cc(/C=C/C(=O)OCC(=O)NC(=O)NCc2ccco2)ccc1OC(F)F do in these assays?
AmpC inh no detg: 20µM*; AMA1-RON2 inh: -24.4%

Results for COc1cc(OC)c(C2C=CC(=O)CC2)c(OC)c1 (stereo not given) ?
AMA1-RON2 inh: 0.1%

How did Fc1ccc(Nc2ncnc3sc4c(c23)CCC4)cc1 do in these assays?
NS1 function inh: -19.6%; AmpC inh no detg: 0.316µM*; AmpC inh detg: 0.0%; AMA1-RON2 inh: 8.6%

What do the screens show for `CCOC(=O)c1c(/N=C/N(C)C)sc(/C=N/Nc2ccccc2)c1-c1ccccc1`?
NS1 function inh: 1.9%; AmpC inh no detg: 15.8µM*; AmpC inh detg: -11.1%; AMA1-RON2 inh: 3.5%

Results for Cc1cc(N2CCOCC2)nc2ccc(NC(=O)CCC(=O)N3CCCCC3)cc12 ?
NS1 function inh: -3.5%; AmpC inh no detg: -1.5%; AmpC inh detg: -3.4%; AMA1-RON2 inh: -12.0%

What do the screens show for `CCOC(=O)c1ccc(N2C(=O)C3CCCN3C2=S)cc1` (stereo not given)?
AmpC inh no detg: -18.4%; AmpC inh detg: inconclusive; AMA1-RON2 inh: 35.5µM*

What do the screens show for `CCOC(=O)c1c(NC(=O)c2cc(-c3ccc(O)cc3)on2)sc(C(C)=O)c1C`?
NS1 function inh: -10.1%; AmpC inh no detg: -29.3%; AmpC inh detg: inconclusive; AMA1-RON2 inh: -5.1%

How did NC(=O)c1ccsc1NC(=O)c1ccc(N2CCCC2=O)cc1 do in these assays?
NS1 function inh: 4.3%; AmpC inh no detg: 7.94µM*; AmpC inh detg: 4.6%; AMA1-RON2 inh: -7.6%

What do the screens show for `NS(=O)(=O)c1ccc(N=Nc2c(O)c(C(=O)O)cc3ccccc23)cc1`?
NS1 function inh: -2.9%; AmpC inh no detg: 22.4µM*; AmpC inh detg: -10.4%; AMA1-RON2 inh: 8.3%

Results for COc1ccccc1N1CCN(/N=C\c2sccc2C)CC1 ?
AmpC inh no detg: -5.4%; AmpC inh detg: inconclusive; AMA1-RON2 inh: 12.6µM*

How did CC(C)(C)c1ccc(C(=O)Nc2nnc(Cc3c[nH]c4ccccc34)s2)cc1 do in these assays?
NS1 function inh: 1.9%; AmpC inh no detg: 11.2µM*; AmpC inh detg: -3.2%; AMA1-RON2 inh: 24.8%

What do the screens show for `Cc1nc(C/C(=N\Nc2ccccc2)c2ccc(O)cc2O)cs1`?
NS1 function inh: 1.1%; AmpC inh no detg: -56.0%; AmpC inh detg: -5.2%; AMA1-RON2 inh: -7.6%

Results for CC(=O)NC(CCS(C)(=O)=O)C(=O)Nc1cccc(C(C)=O)c1 (stereo not given) ?
NS1 function inh: -0.2%; AmpC inh no detg: -20.4%; AmpC inh detg: -1.6%; AMA1-RON2 inh: -1.2%

How did COc1cc(/C=N/NC(=O)CCOc2ccccc2C)cc(Br)c1O do in these assays?
AmpC inh no detg: 22.4µM*; AmpC inh detg: 0.5%; AMA1-RON2 inh: -1.6%

Results for CCn1c(=O)c2ccccc2n(Cc2cccc([N+](=O)[O-])c2)c1=O ?
NS1 function inh: -4.1%; AmpC inh no detg: 42.2%; AmpC inh detg: -2.5%; AMA1-RON2 inh: 5.0%

How did CC(C)C[C@@]12C(=O)N(c3cccc(F)c3)C(=O)N1[C@H](c1ccc(F)cc1)[C@@H]1C(=O)N(C3CCCCC3)C(=O)[C@@H]12 do in these assays?
AmpC inh no detg: 12.9%; AmpC inh detg: inconclusive; AMA1-RON2 inh: -9.0%

How did CCCCc1nc(C(N)=O)c2[nH]c(=O)n(-c3ccc(OCC)cc3)c2n1 do in these assays?
NS1 function inh: 6.4%; AmpC inh no detg: 9.7%; AmpC inh detg: -12.7%; AMA1-RON2 inh: -1.5%

Results for Cc1nn(CC(=O)N2CCN(c3ccccc3)CC2)c(=O)c2cc3sccc3n12 ?
AmpC inh detg: 20.0%

What do the screens show for `CCOC(=O)C1CCN(c2cc(=O)n(-c3ccc(OC)cc3)c(=O)[nH]2)CC1`?
NS1 function inh: 5.6%; AmpC inh no detg: 3.55µM*; AmpC inh detg: inconclusive; AMA1-RON2 inh: 0.3%

What do the screens show for `COc1ccc(-n2c(=O)c3ccc(C(=O)NCc4ccc(C)cc4)cc3n(Cc3ccc(Cl)cc3)c2=O)cc1`?
AmpC inh detg: 3.9%

What do the screens show for `CC1CCCN(S(=O)(=O)c2ccc(NC(=O)c3nc(SC(C)C)ncc3Cl)cc2)C1` (stereo not given)?
AmpC inh detg: -7.9%

Results for Cc1ccc(CNC(=O)C2CCC(=O)N2C(C)C)cc1 (stereo not given) ?
NS1 function inh: 2.4%; AmpC inh no detg: -5.5%; AmpC inh detg: -5.5%; AMA1-RON2 inh: 11.5%

How did CCOc1cc(CNc2ccc(O)cc2)cc(Br)c1OCc1ccccc1F do in these assays?
NS1 function inh: -25.8%; AmpC inh no detg: 3.98µM*; AmpC inh detg: 0.9%; AMA1-RON2 inh: 55.9%

Results for CN(C(=O)CSc1cc(C(=O)c2nccn2C)c2ccccc2n1)c1ccccc1 ?
NS1 function inh: -45.8%; AmpC inh no detg: 118.1%; AmpC inh detg: -1.6%; AMA1-RON2 inh: inconclusive

How did Cc1cc(NC(=O)c2noc3c2CCc2ccccc2-3)n(-c2ccccc2)n1 do in these assays?
NS1 function inh: inconclusive; AmpC inh no detg: 1µM*; AmpC inh detg: 2.4%; AMA1-RON2 inh: -2.5%

Results for CCOC(=O)CSc1nc2nc(C)cc(C)n2n1 ?
NS1 function inh: 8.6%; AmpC inh no detg: 10µM*; AmpC inh detg: inconclusive; AMA1-RON2 inh: 1.8%

What do the screens show for `Cc1ccc(NCC(=O)c2ccccc2)cc1Cl`?
NS1 function inh: -15.9%; AmpC inh no detg: 0.316µM*; AmpC inh detg: -4.3%; AMA1-RON2 inh: -0.3%

How did Cc1ccc2sc(N(CCCN(C)C)C(=O)c3ccc(Br)s3)nc2c1C do in these assays?
AmpC inh no detg: 161.6%; AmpC inh detg: inconclusive; AMA1-RON2 inh: 25.1µM*

Results for Cc1ccc(-c2[nH]ncc2/C=N/n2c(COc3ccccc3C)nc3ccccc3c2=O)cc1 ?
NS1 function inh: 13.1%; AmpC inh no detg: 8.91µM*; AmpC inh detg: -8.8%; AMA1-RON2 inh: 26.4%

Results for Cc1ccccc1OCc1nc2ccccc2c(=O)n1/N=C/c1c[nH]c2ccccc12 ?
NS1 function inh: 5.6%; AmpC inh no detg: -47.9%; AmpC inh detg: inconclusive; AMA1-RON2 inh: -22.7%

What do the screens show for `Cc1nc(NS(=O)(=O)c2ccccc2)sc1NC(=O)Nc1ccc(Cl)cc1`?
NS1 function inh: 8.5%; AmpC inh no detg: 15.8µM*; AmpC inh detg: -13.3%; AMA1-RON2 inh: 39.7%

How did CN(C)c1ccc(N=Nc2cccc(F)c2)cc1 do in these assays?
NS1 function inh: -3.3%; AmpC inh no detg: -5.6%; AmpC inh detg: -2.4%; AMA1-RON2 inh: 8.91µM*

Bioassay records deposited in PubChem by National Center for Advancing Translational Sciences (NCATS).
